Screening data as filed in PubChem BioAssay.
A selection: hits, their analogues and other compounds. The true share with any hit is near 4%.
CF NFkB block = inhibitors of cystic fibrosis induced NF-kB; KKLEB NF-kB-GFP reporter, PAF-induced, GFP fluorescence overnight; inhibition, % at 5 µM; actives 0.86% (n = 360,000);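 active = at least 50% inhibition at 5 µM, scaled per plate between neutral and stimulator controls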;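 note: PAF is a Pseudomonas aeruginosa culture filtrate used as stimulus; plate controls were PAF-stimulated DMSO wells for no effect and unstimulated DMSO wells for full effect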
HIF-2a inh = HIF-2a inhibition. 786-0 RCC cells HIF-2a reporter, luciferase luminescence, overnight. inhibition, % at 18.8 µM. actives 0.72% (n = 360,000). AID 624352;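 active = inhibition of the luminescence signal of 40% or more relative to plate controls, in a single-dose primary screen at 18.75 µM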
KKLEB cytotox = reduces viability of KKLEB cystic fibrosis airway cells; KKLEB CF airway cells viability, ATPlite luminescence, overnight; active compounds read low; cells stimulated with P. aeruginosa culture filtrate; activity change (cytotoxicity), % at 5 µM; actives 0.36% (n = 360,000); AID 602141;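 active = corrected activity change at or below -50% at 5 µM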
Peg3 promoter = reduces Peg3 promoter-driven luciferase expression in HeLa | HeLa PEG-Prom luciferase reporter, luminescence, overnight | inhibition, % at 20 µM | actives 1.7% (n = 360,000);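 active = inhibition of at least 50% at 20 µM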
TROY signal inh = blocks TROY-dependent signaling in reporter cells; Q293 LMP1-TROYcd NF-kB luciferase reporter, 4 h; inhibition, % at 10 µM; actives 0.98% (n = 360,000); AID 1347056;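 active = compounds whose plate-normalised and pattern-corrected inhibition of the luciferase reporter signal at the single screening dose is 50% or more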
TWEAK Fn14 block = inhibitors of TWEAK-Fn14 interaction signaling. TWEAK-stimulated Fn14 reporter cells, luciferase luminescence, 8 h. inhibition, % at 10 µM. actives 2% (n = 360,000). AID 1159606; in the data active = inhibition above about 50%
Mdm2-MdmX confirm = confirmation of inhibitors of human Mdm2/MdmX interaction, set 2. shares compounds with HIF-2a inh. SaOS-2 split-luciferase Mdm2/MdmX complementation, luminescence. inhibition, % at 8 µM. actives 99% (n = 740);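 active = mean inhibition of the luminescence signal across two replicates at or above 26 percent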
HIF-2a conf = HIF-2a inhibition, single concentration confirmation; shares compounds with HIF-2a inh; 786-0 RCC cells, HIF-2a luciferase reporter luminescence, overnight; inhibition, % at 18.8 µM; actives 56% (n = 1,800); AID 651580;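 active = mean inhibition across four replicates of at least 40 percent at the single tested concentration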
HIF-1a cs = inhibits HIF-1a reporter, a counter-screen for HIF-2a inhibitors. shares compounds with HIF-2a inh. MiaPaCa-2 HIF-1a luciferase reporter, desferoxamine, overnight. inhibition, % at 18.8 µM. actives 72% (n = 1,800). AID 651589;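 active = mean inhibition of the reporter signal across four replicates at the single tested dose of 50% or more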
An asterisk follows results filed as active; nt = no result shown.

SMILES	CF NFkB block	HIF-2a inh	KKLEB cytotox	Peg3 promoter	TROY signal inh	TWEAK Fn14 block	HIF-2a conf	HIF-1a cs	others
Cc1c(CCC(=O)NCC(=O)NCC(=O)O)c(=O)oc2cc3oc4c(c3cc12)CCCC4	-2	26	-2	4	-10	9	nt	nt
O=C1C(=C(c2ccccc2)N2CCOCC2)Cc2ccccc21	91*	91*	-7	108*	34	97*	98*	105*
Clc1ccc(COc2cccc(CNCc3ccncc3)c2)cc1	-28	-47	0	-13	-19	7	nt	nt
COCCN1C[C@@H](CO)O[C@@H](n2cnc3c(N4CCN(c5ccccc5)CC4)ncnc32)C1	16	-6	4	-10	9	-12	nt	nt
COc1ccc(N2CCN(C(=O)CCS(=O)(=O)c3ccc4c(c3)NC(=O)C(C)S4)CC2)cc1 (centres undefined)	-9	10	14	13	-10	-1	nt	nt
CCCCNC(=O)C1(C)CCCCN1C(=O)c1ccc2sccc2c1 (centres undefined)	-7	-5	-7	16	11	-2	nt	nt
COc1cccc(NC(=O)N(C)C[C@H]2Oc3cc(C#Cc4ccncc4)ccc3S(=O)(=O)N([C@H](C)CO)C[C@H]2C)c1	-2	43*	-16	17	10	31	19	38
Nc1ccc2oc(-c3cc(Br)ccc3Cl)nc2c1	-26	61*	17	-55	0	46	90*	50
COC(=O)COc1ccc(S(=O)(=O)N2CCN(c3ccccc3)CC2)cc1	-5	48*	10	18	22	-11	4	-13
COc1ccc(-n2c(C)cc(C(=O)COC(=O)c3cc(NC(=O)c4cccs4)c(OC)c(OC)c3)c2C)cc1	-22	1	17	2	-13	1	nt	nt
COc1ccc(C)cc1Nc1n[n+](-c2ccccc2)c(-c2c(Cl)cccc2Cl)s1	nt	nt	nt	nt	nt	nt	nt	nt	Mdm2-MdmX confirm=98*
COc1ccc(NC(=O)CSc2c3c(nc4ccccc24)CCCC3)c(OC)c1	31	47*	-6	5	-7	29	9	91*
Clc1ccc2c(N/N=C/c3ccccc3Br)ccnc2c1	-50	-27	-43	84*	-15	-106	nt	nt	Mdm2-MdmX confirm=103*
CCc1nc2ccc(C(=O)Nc3cc(-c4ccccc4)ccc3OC)cn2c1N(CCN(C)C)CC1CC1	-4	82*	-20	98*	-8	-4	9	101*
Cc1ccc(OCc2nc(-c3ccccn3)n[nH]2)cc1	-5	-140	0	-136	-36	-42	nt	nt
COC(=O)COc1ccc(NC(=O)C(c2ccccc2)c2ccccc2)cc1	4	88*	-1	7	1	-5	34	-10
CC(C)(C)c1ccc(Oc2ccc(NC(=O)c3ccccc3C(=O)O)cn2)cc1	10	56*	-12	12	15	35	51*	35
CN1CCN(c2ccc(NC(=O)c3cc4ccccc4o3)cc2)CC1	16	-172	-8	-255	0	27	nt	nt
Cc1c(CCC(=O)N2CCC[C@H]2C(=O)O)c(=O)oc2cc3oc4c(c3cc12)CCCC4	24	65*	-5	-64	-1	76*	79*	39
Cc1ccc(-c2cc(C(=O)N3CC(C)CC(C)C3)c3ccccc3n2)o1 (centres undefined)	4	44*	0	-6	-10	-3	-41	29
CN1CCc2c(sc(NC(=O)c3ccc([N+](=O)[O-])o3)c2C(N)=O)C1	82*	55*	-23	107*	65*	52*	55*	104*	Mdm2-MdmX confirm=101*
COc1ccc(Cc2nnc(SCC(=O)NCCc3ccccc3)o2)cc1	0	10	8	15	2	7	nt	nt
OC[C@@H]1CN(Cc2cccc(C(F)(F)F)c2)C[C@H](n2cnc3c(NC4CC4)ncnc32)O1	5	3	7	-4	-19	-3	nt	nt
COc1cccc(/C=N/NC(=O)c2c(-c3ccccc3)noc2C)c1OC	-15	12	1	-2	8	14	nt	nt
CN=CC1=C(O)c2ccccc2C1=O	4	-13	1	-13	30	-5	nt	nt
SMILES	CF NFkB block	HIF-2a inh	KKLEB cytotox	Peg3 promoter	TROY signal inh	TWEAK Fn14 block	HIF-2a conf	HIF-1a cs	others
Nc1ccc(S(=O)(=O)NC2(C(F)(F)F)NC(=O)N(Cc3ccccc3)C2=O)cc1 (centres undefined)	-2	-8	-2	11	3	8	nt	nt
CCN(CC)S(=O)(=O)c1cc(NC(=O)Cn2ncc(Cl)c(Cl)c2=O)ccc1C	89*	97*	-66*	101*	89*	98*	48*	104*	Mdm2-MdmX confirm=103*
COc1cccc(NC(=O)CN(C)C(=O)CC2CC3CCC2C3)c1 (centres undefined)	18	-11	-14	-15	4	-2	nt	nt
CCOCCCn1c(SCC(=O)Nc2cccc(S(=O)(=O)NC3=NCCCCC3)c2)nc2ccccc2c1=O	-17	12	13	29	14	5	nt	nt
Cc1ccc(C(C(=O)NC(C)(C)C)N(Cc2cccs2)C(=O)c2ccc3c(c2)OCCO3)cc1 (centres undefined)	15	15	8	28	24	24	nt	nt
N#Cc1cccc(C=C(C(=O)c2ccccc2)c2ccccc2)c1	nt	41*	nt	nt	-50	64*	9	6
CC(C)NC(=O)CN1CCN(C(=O)c2ccc3oc(CCCc4ccccc4)nc3c2)CC1	-8	-58	-11	-49	-5	-9	nt	nt
COCCNC(=O)/C(C#N)=C/c1cn(CC(=O)NCc2ccco2)c2ccccc12	-2	10	-4	15	-11	-22	nt	nt
O=S1(=O)C=C(Sc2nnc(-c3ccccc3)o2)c2ccccc21	97*	95*	-72*	110*	62*	103*	nt	nt	Mdm2-MdmX confirm=100*
COc1ccc(S(=O)(=O)N2CCN(C(=O)c3cc(-c4ccc(C)cc4)n[nH]3)CC2)cc1	-17	-27	1	-6	2	-4	nt	nt
